Screening results from PubChem.
This is a sample that favours compounds with a hit; in the whole collection about 3.1% have one here.
INS-1E GSIS act: primary screen for activators of insulin secretion dependent on glucose, INS-1E cells, GLuc reporter luminescence; INS-1E GLuc reporter insulin secretion, 2-3 h; activation, % at 16.6 µM; 0.61% of 370,000 active; AID 743287;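 active means lowest replicate activation of at least 40%, so every replicate reaches that level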
EWS-Fli inh: inhibitors of EWS/Fli oncoprotein transcriptional activity; AID 651661; A673 NR0B1-luciferase reporter, viability-normalised; 0.67% of 350,000 active; inhibition, % at 12.6 µM;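 active means mean inhibition of at least 50% after viability correction, with every replicate also passing that limit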;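 further: firefly luciferase signal divided by Alamar Blue viability fluorescence both relative to DMSO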
PAX8 reporter: lowers PAX8-driven luciferase in RMG-I cells; inhibition, % at 12.6 µM; 1.2% of 360,000 active; RMG-I TPO-luciferase reporter, SteadyGlo, 24 h; AID 652154;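 active means mean replicate inhibition at least 60% with every replicate also reaching 60%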;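 further: luciferase light reporting Pax8 driven TPO promoter activity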
HIV Env fusion: inhibitors of HIV Env-mediated cell fusion. HeLa-JRFL Env/CEM21 cell fusion, luciferase. inhibition, % at 12.3 µM. 1.1% of 360,000 active. AID 651610;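 active means mean replicate inhibition score of at least 50 and every replicate individually at or above 50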
miR122 inh: miR-122 inhibition in Huh7 cells. activation (reporter increase), % at 12.5 µM. 0.3% of 340,000 active. AID 602342. Huh7 miR-122 Renilla luciferase sensor, 48 h; neutral wells = 0, positive control = 100;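 active means mean replicate activation score at least 90 and every replicate individually at or above 90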;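 further: higher luciferase means less miR-122 activity so hits act as miR-122 inhibitors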
C2C12 statin: suppression of simvastatin myotoxicity; C2C12 myotubes + simvastatin, ATP luminescence, 48 h; scaled: DMSO 0, geranylgeraniol control 100; rescue of ATP level, % at 7.49 µM; 0.78% of 330,000 active;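 active means mean ATP rescue above about 67%, or every replicate alone reaching that limit, limit read from the data, passing the limit was not always enough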;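 further: myotubes were challenged with 10 µM simvastatin during compound exposure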
A number is an active result.

For CC(C)(C=O)C1=CC(=O)c2ccccc2C1=O the results were INS-1E GSIS act inactive, PAX8 reporter 65 and HIV Env fusion inactive.
`C[C@@H]1CN([C@H](C)CO)C(=O)c2cccc(NS(=O)(=O)c3cccs3)c2O[C@H]1CN(C)C(=O)Nc1ccc(C(F)(F)F)cc1` gave EWS-Fli inh inactive, miR122 inh inactive and C2C12 statin 73.5.
`CO[C@@H]1CN(C)C(=O)c2ccc(NS(=O)(=O)c3ccccc3)cc2OC[C@H](C)N(Cc2ccccn2)C[C@H]1C` gave INS-1E GSIS act inactive.
Screening COCc1cc(C)nc(OCC(=O)N/N=C/c2ccc(-c3cc([N+](=O)[O-])ccc3C)o2)c1C#N returned PAX8 reporter inactive, HIV Env fusion 64 and miR122 inh inactive.
For CCOC(=O)c1c(-n2cnnn2)sc2c1CCCC2 the results were INS-1E GSIS act 60.2, EWS-Fli inh inactive, PAX8 reporter inactive and HIV Env fusion inactive.
Cc1sc2ncnc(Sc3nnnn3-c3ccc(Cl)cc3)c2c1C was read as PAX8 reporter 75, HIV Env fusion 50 and miR122 inh inactive.
Screening CN1C(=O)c2cc(NC(=O)Nc3cccc(Cl)c3)ccc2OC[C@H]2O[C@@H](CC(=O)NCCc3ccncc3)CC[C@@H]21 returned INS-1E GSIS act inactive, EWS-Fli inh inactive, PAX8 reporter inactive, miR122 inh inactive and C2C12 statin inactive.
For CO[C@H]1CN(C)C(=O)c2ccc(NC(=O)C3CC3)cc2OC[C@H](C)N(Cc2cccnc2)C[C@H]1C the results were INS-1E GSIS act inactive, EWS-Fli inh inactive, PAX8 reporter inactive and C2C12 statin inactive.
O=C(N[C@@H]1C=C[C@H](CC(=O)N2CCc3ccccc3C2)O[C@@H]1CO)C1CCOCC1 was read as INS-1E GSIS act inactive and EWS-Fli inh inactive.
`C=CCN=C1CCCc2c1[nH]c1ccc(C)cc21` gave INS-1E GSIS act inactive, EWS-Fli inh inactive, PAX8 reporter inactive, HIV Env fusion 62.2, miR122 inh inactive and C2C12 statin inactive.
`CSc1nc2ccc(S(=O)(=O)NC3CCCCC3)cc2s1` gave miR122 inh 175 and C2C12 statin inactive.
COc1ccc(S(=O)(=O)Nc2ccc3c(c2)C(=O)N([C@H](C)CO)C[C@@H](C)[C@H](CN(C)C(=O)Nc2ccc(C(F)(F)F)cc2)OCCCC[C@@H](C)O3)cc1 was read as INS-1E GSIS act inactive, EWS-Fli inh inactive, PAX8 reporter 62, HIV Env fusion inactive and miR122 inh inactive.
Screening Cn1c(=O)[nH]c(=O)c2c1nc(N1CCNCC1)n2Cc1ccccc1 returned INS-1E GSIS act inactive, EWS-Fli inh inactive, PAX8 reporter inactive, HIV Env fusion inactive, miR122 inh inactive and C2C12 statin inactive.
`CN(C)C(=O)C[C@@H]1C=C[C@H](NC(=O)Nc2cccc(F)c2)[C@@H](CO)O1` gave INS-1E GSIS act inactive, EWS-Fli inh inactive, PAX8 reporter inactive, HIV Env fusion inactive and C2C12 statin inactive.
For Cc1cc(NC(=O)CSc2ccc3nnc(CCNS(=O)(=O)c4ccccc4)n3n2)no1 the results were INS-1E GSIS act inactive, EWS-Fli inh inactive, PAX8 reporter inactive, HIV Env fusion inactive, miR122 inh inactive and C2C12 statin 86.2.
Cc1cc(C)nc(SCc2ccc(C(=O)N/N=C/c3cccc(O)c3O)cc2)n1 was read as INS-1E GSIS act inactive, PAX8 reporter 68 and HIV Env fusion inactive.
For CC(C)Cn1c([N+](=O)[O-])nc2c1c(=O)[nH]c(=O)n2C the results were INS-1E GSIS act inactive, EWS-Fli inh inactive, PAX8 reporter 78, HIV Env fusion inactive and miR122 inh inactive.
C[C@@H]1CN([C@H](C)CO)C(=O)c2cc(NC(=O)Nc3ccccc3)ccc2O[C@@H](C)CCCCO[C@H]1CN(C)S(=O)(=O)c1ccc(Cl)cc1 was read as INS-1E GSIS act inactive, EWS-Fli inh inactive, PAX8 reporter 70, HIV Env fusion inactive and miR122 inh inactive.
Cc1nc2c(-c3ccc(F)cc3)c(C)nn2c(C)c1CCC(=O)N1CCN(c2ccccc2)CC1 was read as INS-1E GSIS act inactive, EWS-Fli inh inactive, PAX8 reporter inactive, HIV Env fusion inactive, miR122 inh inactive and C2C12 statin inactive.
CC(C)NC(=O)Nc1cccc2c1O[C@@H](CN(C)C(=O)Nc1ccc(F)cc1)[C@@H](C)CN([C@H](C)CO)C2=O was read as INS-1E GSIS act inactive, EWS-Fli inh inactive, PAX8 reporter inactive, miR122 inh inactive and C2C12 statin inactive.
For N#CC1=C(N)OC2=C(C(=O)CC(c3ccccc3)C2)C1c1cccnc1 (configuration not stated) the results were INS-1E GSIS act 47.4 and PAX8 reporter inactive.
`CCC(C)(C)c1ccc(OCCCC[n+]2cccc(C)c2)c(C(C)(C)CC)c1` gave INS-1E GSIS act 185, EWS-Fli inh inactive, PAX8 reporter 71 and HIV Env fusion 129.
Screening CNc1cc(-c2ccc(OC)c(OC)c2)ncn1 returned INS-1E GSIS act inactive, EWS-Fli inh inactive, PAX8 reporter inactive, HIV Env fusion inactive, miR122 inh inactive and C2C12 statin inactive.
`CC(=O)O[C@H]1C(=O)[C@@]2(C)[C@H]([C@H](OC(=O)c3ccccc3)[C@]3(O)C[C@H](OC(=O)[C@H](O)[C@@H](NC(=O)c4ccccc4)c4ccccc4)C(C)=C1C3(C)C)[C@]1(OC(C)=O)CO[C@@H]1C[C@@H]2O` gave INS-1E GSIS act inactive, EWS-Fli inh 65, PAX8 reporter inactive, HIV Env fusion inactive, miR122 inh inactive and C2C12 statin inactive.
Screening C[C@H](CO)N1C[C@H](C)[C@@H](CN(C)Cc2ccncc2)OCCCC[C@H](C)Oc2ccc(NC(=O)Nc3ccc(C(F)(F)F)cc3)cc2C1=O returned INS-1E GSIS act inactive, EWS-Fli inh inactive, PAX8 reporter inactive, HIV Env fusion inactive and miR122 inh inactive.
For CCCCCCNS(=O)(=O)c1ccc(OC)c(OC)c1 the results were HIV Env fusion inactive, miR122 inh 203 and C2C12 statin inactive.
`CC(=O)NCCn1c(SCc2cc(=O)n3cc(Cl)ccc3n2)nc2ccccc2c1=O` gave INS-1E GSIS act inactive, PAX8 reporter inactive, HIV Env fusion inactive, miR122 inh inactive and C2C12 statin 75.3.
C=CCOc1c(Br)cc(CNc2ccc(NC(=O)C(C)C)c(OC)c2)cc1OC was read as INS-1E GSIS act inactive, HIV Env fusion 89.7, miR122 inh inactive and C2C12 statin inactive.
`COc1ccccc1-c1nnc(NC(=O)CCS(=O)(=O)c2ccccc2)o1` gave INS-1E GSIS act inactive, EWS-Fli inh inactive, PAX8 reporter inactive and miR122 inh inactive.
